High-throughput results deposited in PubChem by several laboratories.
ADAM17 inh = inhibitors of human ADAM17. inhibition, % at 6.95 µM. P78536. recombinant ADAM17, EDANS/DABCYL FRET peptide cleavage. AID 720648. actives 0.83% (n = 370,000);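 active = inhibition above the mean of compounds lying between control limits plus 3 SD, set per campaign, cut at about 8.5% in these data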
ADAM10 inh = ADAM10 inhibition, QFRET primary screen | O14672 | recombinant ADAM10, EDANS/DABCYL FRET peptide cleavage, 3 h | inhibition, % at 7 µM | actives 0.62% (n = 370,000);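 active = inhibition above a per-campaign cutoff equal to the mean of compounds falling between control-based bounds plus 3 SD, cut at about 20% in these data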
FAS-TE inh = blocks the thioesterase domain of human fatty acid synthase; P49327; recombinant FAS-TE, OMFH fluorogenic substrate, fluorescence endpoint; inhibition, % at 15 µM; actives 0.67% (n = 360,000); AID 602261;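 active = compounds whose normalised, plate-corrected inhibition of enzyme fluorescence in the single-dose primary screen is 50% or more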
GRIN3A LBD mod = NR3A (human) ligand-binding domain modulation | Tm shift relative to glycine control, % at 25 µM | NR3A LBD differential scanning fluorimetry, Tm shift; 0% = protein alone, 100% = glycine-bound protein | AID 1259313 | actives 2.5% (n = 340,000);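 active = melting temperature shift of at least 10% of the positive control shift, at one fixed dose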
KLK7 zymogen act = proKLK7 (human) activation, primary screen | P49862 | AID 652039 | activation, % at 7 µM | actives 0.9% (n = 370,000) | purified proKLK7, EDANS-DABCYL substrate fluorescence; 100% is mature enzyme control, 0% vehicle;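 active = activation above the mean of all tested compounds plus 3 SD, computed per campaign excluding outliers beyond control limits, cut at about 13% in these data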
Target sequence (P49862 whole entry, looked up): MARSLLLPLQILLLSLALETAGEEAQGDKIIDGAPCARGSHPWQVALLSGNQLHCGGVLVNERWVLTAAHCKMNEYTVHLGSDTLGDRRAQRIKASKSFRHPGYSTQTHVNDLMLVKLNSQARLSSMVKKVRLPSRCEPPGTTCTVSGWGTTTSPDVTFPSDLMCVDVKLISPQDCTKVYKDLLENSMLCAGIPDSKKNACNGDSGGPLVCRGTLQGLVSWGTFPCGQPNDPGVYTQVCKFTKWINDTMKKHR
A number is an active result. A selection: hits, their analogues and other compounds. The true share with any hit is near 4.6%.

Results for C=CCNC(=O)c1ccccc1NC(=O)c1ccc(Cl)c(S(=O)(=O)Nc2ccccc2)c1 ?
ADAM17 inh: inactive; ADAM10 inh: 27; FAS-TE inh: inactive; GRIN3A LBD mod: 14; KLK7 zymogen act: inactive

What do the screens show for `O=C(CSc1ccc(Cl)cc1)Nc1ccc(NC(=O)c2ccco2)cc1`?
ADAM17 inh: inactive; ADAM10 inh: inactive; FAS-TE inh: inactive; GRIN3A LBD mod: 21; KLK7 zymogen act: inactive

What do the screens show for `CCOC(=O)N1CCN(C(=O)C[C@H]2C[C@@]3(C(=O)OC)C(=C[C@H](C4CCCC4)O[C@@H]3C)N(CCC3=CCCCC3)C2=O)CC1`?
ADAM17 inh: inactive; ADAM10 inh: inactive; KLK7 zymogen act: inactive

How did CCCCCN(C(=O)CCC(=O)OC(C)C(=O)Nc1cccc(C#N)c1)c1c(N)n(CCCC)c(=O)[nH]c1=O (stereo unspecified) do in these assays?
ADAM17 inh: inactive; ADAM10 inh: inactive; FAS-TE inh: inactive; GRIN3A LBD mod: 18; KLK7 zymogen act: inactive

How did Nc1ccc(C(=O)N/N=C\C=C\c2ccc([N+](=O)[O-])cc2)cc1 do in these assays?
ADAM17 inh: inactive; ADAM10 inh: inactive; FAS-TE inh: inactive; GRIN3A LBD mod: 15; KLK7 zymogen act: inactive

What do the screens show for `CN(C)S(=O)(=O)c1cccc(C(=O)N/N=C\c2ccnc3ccccc23)c1`?
ADAM17 inh: inactive; ADAM10 inh: inactive; KLK7 zymogen act: inactive

What do the screens show for `COc1cccc(CNC(=O)c2ccccc2NC(=O)C2=C(C)OCCS2)c1`?
ADAM17 inh: inactive; ADAM10 inh: inactive; FAS-TE inh: inactive; GRIN3A LBD mod: inactive; KLK7 zymogen act: inactive

What do the screens show for `COc1cccc(Nc2nc(-c3sc(N)nc3C)cs2)c1`?
ADAM17 inh: inactive; ADAM10 inh: inactive; FAS-TE inh: inactive; GRIN3A LBD mod: inactive; KLK7 zymogen act: inactive

What do the screens show for `COc1ccc(CN(CCN2CCOCC2)C(=O)c2cc(F)ccc2C)cc1OC`?
ADAM17 inh: inactive; ADAM10 inh: inactive; KLK7 zymogen act: inactive

How did O=C(CCCC(=O)OCC(=O)c1cccs1)Nc1ccc(F)cc1 do in these assays?
ADAM17 inh: inactive; ADAM10 inh: inactive; FAS-TE inh: inactive; GRIN3A LBD mod: inactive; KLK7 zymogen act: inactive

What do the screens show for `CCOc1ccccc1C(=O)Nc1cc(Cl)ccc1O`?
ADAM17 inh: inactive; ADAM10 inh: inactive; FAS-TE inh: inactive; GRIN3A LBD mod: 16; KLK7 zymogen act: inactive

What do the screens show for `CCOC(=O)Cn1cc(CN2CCS(=O)(=O)N(Cc3ccc(OC)cc3)C(C(=O)OC)C2)nn1` (stereo unspecified)?
ADAM17 inh: inactive; ADAM10 inh: inactive; KLK7 zymogen act: inactive

Results for OC(c1ccccc1)(c1ccccc1)C1CCN(CCCNc2ccccc2Br)CC1 ?
ADAM17 inh: inactive; ADAM10 inh: inactive; KLK7 zymogen act: inactive

What do the screens show for `CC1=NN(C(N)=S)C(=O)C1N=Nc1ccc(Cl)cc1Cl` (stereo unspecified)?
ADAM17 inh: inactive; ADAM10 inh: inactive; FAS-TE inh: inactive; GRIN3A LBD mod: 11; KLK7 zymogen act: inactive

Results for CCOC(=O)c1cnc(SCC(=O)c2ccc(C)cc2)nc1N ?
ADAM17 inh: inactive; ADAM10 inh: inactive; FAS-TE inh: inactive; GRIN3A LBD mod: inactive; KLK7 zymogen act: inactive

Results for Cc1ccc(/C(N)=N/OC(=O)N2CCOCC2)cc1 ?
ADAM17 inh: inactive; ADAM10 inh: inactive; FAS-TE inh: inactive; GRIN3A LBD mod: inactive; KLK7 zymogen act: inactive

Results for CNC(=O)[C@@H]1CC=C[C@@H]2CCN(c3ccccc3)C(=O)[C@@H]21 ?
ADAM17 inh: inactive; ADAM10 inh: inactive

What do the screens show for `O=C(Nc1ccc(Cl)c(Cl)c1)Nc1ccccc1O`?
ADAM17 inh: inactive; ADAM10 inh: inactive; FAS-TE inh: inactive; GRIN3A LBD mod: 466; KLK7 zymogen act: inactive

What do the screens show for `COC(=O)C1CN(Cc2ccc(F)cc2)CCS(=O)(=O)N1Cc1cn(CCOC(C)=O)nn1` (stereo unspecified)?
ADAM17 inh: inactive; ADAM10 inh: inactive; KLK7 zymogen act: inactive

How did COc1ccc(CCN2C(=O)C(Oc3ccccc3)C2c2ccc3c(c2)OCO3)cc1 (stereo unspecified) do in these assays?
ADAM17 inh: inactive; ADAM10 inh: inactive; FAS-TE inh: inactive; GRIN3A LBD mod: 12; KLK7 zymogen act: inactive

How did Cc1cccc(NC(=O)c2cccc(NS(=O)(=O)c3ccc(Cl)cc3)c2)c1 do in these assays?
FAS-TE inh: inactive; GRIN3A LBD mod: 12.0

Results for Cc1nc2ccc(NC(=O)c3ccc(F)cc3Cl)cc2c(=O)[nH]1 ?
ADAM17 inh: inactive; ADAM10 inh: inactive; KLK7 zymogen act: inactive

What do the screens show for `Cc1onc(-c2ccccc2Cl)c1C(=O)OCC(=O)c1ccc2c(c1)OCCO2`?
ADAM17 inh: inactive; ADAM10 inh: inactive; FAS-TE inh: inactive; GRIN3A LBD mod: 12; KLK7 zymogen act: inactive

Results for O=C(c1cscn1)N1CCC(Oc2cccnc2)CC1 ?
ADAM17 inh: inactive; ADAM10 inh: inactive; KLK7 zymogen act: inactive

Results for O=C(C1CCCCC1)n1ccc2ccc(-c3ccc4ccn(Cc5ccccc5)c4c3)cc21 ?
ADAM17 inh: inactive; ADAM10 inh: inactive; KLK7 zymogen act: inactive

Results for COC(=O)[C@]12C[C@H](CC(=O)N3CCOCC3)C(=O)N(Cc3ccco3)C1=C[C@H](C(C)C)O[C@@H]2C1CC1 ?
ADAM17 inh: inactive; ADAM10 inh: inactive; KLK7 zymogen act: inactive

How did CC(/C=N/NC(=O)c1nnn(-c2nonc2N)c1C(C)C)=C\c1ccco1 do in these assays?
ADAM17 inh: inactive; ADAM10 inh: inactive; FAS-TE inh: inactive; GRIN3A LBD mod: 19; KLK7 zymogen act: inactive

What do the screens show for `CCN(CC)S(=O)(=O)c1ccc2oc(C(=O)NCCN3CCOCC3)c(C)c2c1`?
ADAM17 inh: inactive; ADAM10 inh: inactive; FAS-TE inh: inactive; GRIN3A LBD mod: 58.1; KLK7 zymogen act: inactive

Results for COc1ccc(N=C2S/C(=C\c3ccc(OCC(=O)O)cc3)C(=O)N2CCc2c[nH]c3ccccc23)cc1 ?
ADAM17 inh: 9.2; ADAM10 inh: inactive; FAS-TE inh: inactive; GRIN3A LBD mod: inactive; KLK7 zymogen act: inactive

How did CN(C)S(=O)(=O)c1cccc(C(=O)N/N=C\c2ccc(-c3ccccn3)cc2)c1 do in these assays?
ADAM17 inh: inactive; ADAM10 inh: inactive; KLK7 zymogen act: inactive

How did CC(C)(C)OC(=O)N1CC=C2C(C#N)=C(N)C(C#N)(C#N)C(c3cccs3)C2C1 (stereo unspecified) do in these assays?
ADAM17 inh: inactive; ADAM10 inh: inactive; FAS-TE inh: inactive; GRIN3A LBD mod: inactive; KLK7 zymogen act: inactive

How did CCCOC(=O)c1ccc(NC(=O)/C=C/c2cccs2)cc1 do in these assays?
ADAM17 inh: inactive; ADAM10 inh: inactive; FAS-TE inh: inactive; GRIN3A LBD mod: 28; KLK7 zymogen act: inactive
